# Measurements as given in the supplement of paper PMC6555819.
# Columns and labels:
# Test in all cases: PBM binding z-score (relative to random genomic background probes); higher = stronger binding; sequences stand for … in GC…GCGATTGACAGCGTAGAATGAAGG
# [1] = tested on: PPARg:RXRa DBDmut IVT, anti-RXR (DBD mutation: RXRa K156A/R161A, NR concentration 270 nM, RXRa partner concentration 90 nM)
# How it was run: (§1)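 Scanned fluorescence from custom Agilent 4×180K protein-binding microarrays was regression-normalized. Binding z-scores use random background probes as reference. Ligand-free nuclear receptor dimers were incubated on the arrays for 1 h and detected with antibodies against each partner (one per run).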
# [2] = tested on: PPARg:RXRa IVT, anti-PPARg (NR concentration 270 nM, RXRa partner concentration 90 nM)
# How it was run: as §1
# [3] = tested on: PPARg DBDmut:RXRa IVT, anti-PPARg (DBD mutation: PPARg1 K132A/R137A, NR concentration 270 nM, RXRa partner concentration 90 nM)
# How it was run: as §1
# [4] = tested on: PPARg DBDmut IVT, anti-PPARg (DBD mutation: PPARg1 K132A/R137A, NR concentration 270 nM)
# How it was run: as §1
# [5] = tested on: PPARg homodimer (NR concentration 180 nM)
# How it was run: as §1
# [6] = tested on: PXR:RXRa (NR concentration 270 nM, RXRa partner concentration 90 nM)
# How it was run: as §1
# [7] = tested on: PXR homodimer (NR concentration 270 nM)
# How it was run: as §1
# [8] = tested on: RARa:RXR (NR concentration 270 nM, RXRa partner concentration 90 nM)
# How it was run: as §1
# [9] = tested on: RARa homodimer (NR concentration 270 nM)
# How it was run: as §1
# [10] = tested on: RARb:RXRa (NR concentration 270 nM, RXRa partner concentration 90 nM)
# How it was run: as §1
# [11] = tested on: RARb homodimer (NR concentration 270 nM)
# How it was run: as §1
# [12] = tested on: RARg:RXRa (NR concentration 270 nM, RXRa partner concentration 90 nM)
# How it was run: as §1
# [13] = tested on: RARg homodimer (NR concentration 270 nM)
# How it was run: as §1
# [14] = tested on: RXRa DBDmut IVT, anti-RXR (DBD mutation: RXRa K156A/R161A, NR concentration 90 nM)
# How it was run: as §1
# [15] = tested on: RXRa homodimer (NR concentration 180 nM)
# How it was run: as §1
# [16] = tested on: THRa:RXRa (NR concentration 90 nM, RXRa partner concentration 90 nM)
# How it was run: as §1
# [17] = tested on: THRa homodimer (NR concentration 90 nM)
# How it was run: as §1
# [18] = tested on: VDR homodimer (NR concentration 270 nM)
# How it was run: as §1
Sequence,PBM binding z-score [1],PBM binding z-score [2],PBM binding z-score [3],PBM binding z-score [4],PBM binding z-score [5],PBM binding z-score [6],PBM binding z-score [7],PBM binding z-score [8],PBM binding z-score [9],PBM binding z-score [10],PBM binding z-score [11],PBM binding z-score [12],PBM binding z-score [13],PBM binding z-score [14],PBM binding z-score [15],PBM binding z-score [16],PBM binding z-score [17],PBM binding z-score [18]
GCGACTGGGGCATCAGCAGGTTACCATGACTTAA,3.94,2.97,-0.844,-0.497,-0.0201,-0.489,-0.454,-0.00016,-0.803,0.805,0.92,0.761,0.815,-0.0631,0.124,0.654,0.00537,-0.549
CAAACTAGGTCACGAAAGGTCAAACTCGAATGAC,8.89,8.97,2.74,2.02,5.15,7.23,4.8,7.97,4.28,5.84,5.84,8.21,9.05,2.91,8.85,5.26,2.82,4.06
CGTCCAAGGTCAATGCTAGGGCAGTGAAAGCATT,2.64,3.52,0.232,-0.81,2.06,3.68,0.492,4.3,-0.245,5.2,4.25,6.47,6.26,3.44,4.5,3.96,1.89,1.93
CCGACTGGGGCCTAAGGTTACCATAAGCCAGCCC,-0.456,-0.247,-1.22,-1.84,0.088,0.127,-0.726,0.85,0.205,0.778,1.1,0.451,-0.117,-0.875,0.652,2,1.26,0.0794
CCGACTGGGGCATAAGGTTAACATAAGCCAGCCC,3.23,3.36,-0.239,-1.26,0.548,0.636,-0.242,1.51,-0.431,1.88,1.89,2.08,1.34,-0.0628,1.45,2.08,1.06,-0.243
AGAATGAGGTTAAGAGCAGGGAAACAGAATACAT,2.72,2.37,0.618,0.293,0.456,1.09,0.121,1.69,-0.0125,1.71,0.878,2,1.27,0.729,2.46,2.19,0.347,0.0105
CCTTACGGGTCACTCCAGGATATAGCATCGGAGT,2.53,2.97,0.582,-0.0388,1.51,3.13,0.912,2.84,0.759,3.4,2.33,4.02,3.98,1.43,4.06,4.39,0.217,1.23
CAAACTAGGTCACCAAAGGTCAAAGTCGAATGAC,8.22,9.1,3.38,2.17,3.38,6.88,2.28,7.52,3.8,5.85,5.94,7.87,8.54,2.57,7.91,5.17,2.46,3.85
CAAACTTGGTCAAGAGGTCAAAGTCCGCTTCCCG,2.35,3.8,0.805,0.619,2.46,5.73,1.66,6.15,1.11,4.47,4.85,5.94,4.95,2.03,6.1,3.78,1.66,3.57
AGTCAACGTTCATCTAGGTAACGTAAGATATGCT,0.5,1.94,0.919,0.334,0.649,-0.212,-0.489,0.244,-0.0246,0.796,-0.148,0.363,0.744,-0.0413,0.0603,0.649,-0.132,-0.282
CCAGACAGGTCAAAGGTAACTCAGTCTGGTACGC,3.48,3.96,-0.0161,0.672,2.75,4.5,0.483,6.08,0.857,4.52,3.43,5.62,4.75,2.47,6.86,3.06,0.0861,0.986
ATCGAAAAGTCGACGAGGTGAGTATACACCGTTT,-0.448,0.432,0.0649,0.51,-0.218,0.103,-0.0447,0.451,-0.121,0.388,0.0886,0.532,0.571,-0.248,0.751,1.74,0.716,-0.201
CCGAGTAGGGTATGGGGCATTCAGGCAACGGTGA,0.659,1.58,-0.658,-0.796,0.951,-0.379,-0.14,-0.154,0.135,0.278,0.595,-0.153,-0.189,-0.938,0.102,0.159,0.0739,0.36
TCGAGTAGGTTACCAATGGGGCATTTAGCTTTCT,3.03,2.59,-0.535,-0.583,-0.292,0.195,-0.763,0.343,-1.23,0.686,0.597,1.09,0.384,0.219,0.324,-0.0531,-0.844,-0.414
